The text below walks through data of PubChem BioAssay (NCI).

SMILES strings stand for the structures. About 83,000 compounds went through this panel and 20% of them were active in at least one assay; those are over-represented in the sample as a whole.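 A percent growth of 40 corresponds to 60% growth inhibition; 0 means no net growth; -100 means all cells died. Active threshold: below 10.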 Values without a mark were called inactive. Activity calls are given as the source filed them.

Holding throughout (experiment): NCI-60 one-dose screen, 48 h (100 = growth as untreated, 0 = no growth, -100 = all killed)
Holding throughout (details): 10 µM unless noted

Assay [1] has as its system HCT-15 colon.
The subject of assay [2] is HT29 colon.
Assay [3] concerns SNB-75 CNS.
In assay [4] the test system is SNB-19 CNS.
The subject of assay [5] is U251 CNS.
For assay [6], the system named is PC-3 prostate.
Assay [7] concerns SK-MEL-5 melanoma.
Assay [8] deals with UACC-62 melanoma.
In assay [9] the test system is SK-MEL-28 melanoma.
The subject of assay [10] is LOX IMVI melanoma.

On to `NC1CC2CCCCC2CC1(O)c1ccccc1` (stereo not drawn), for which the growth in assay [1] was 102%; in assay [2] it was 102%; in assay [3], 80.9%; in assay [4] it was 103%; in [5], 96.4%; in assay [6], 92.8%. The figures for the growth in assay [7], in assay [8] and in assay [9] were 102%, 105% and 111%, respectively.

Consider `CC(=O)O[C@H]1C(=O)[C@@]2(C)[C@H]([C@H](OC(=O)c3ccccc3)[C@]3(O)C[C@H](OC(=O)[C@H](OC(=O)OCC4COC(C)(C)O4)[C@@H](NC(=O)c4ccccc4)c4ccccc4)C(C)=C1C3(C)C)[C@]1(OC(C)=O)CO[C@@H]1C[C@@H]2O` (stereo partly drawn), for which the growth in assay [1] is 29.2%; in [2], 9.74% (active); in assay [3], 41.9%; in assay [4] it was 36.6%; in assay [5] it was 34.4%; in [6], 38.7%. In addition, the values for the growth in [7], in assay [8] and in [9] were 44.1%, 34.4% and 43.8%, respectively.

In the case of `N#C[S-].[Au+].c1ccc(CN2[CH-]N(Cc3ccccc3)C(c3ccccc3)=C2c2ccccc2)cc1`, the growth in assay [1] is 13.8%; in assay [2], 7.04% (active); in assay [3], 43.6%; in [4] it was 16.1%; in assay [5] it was 5.57% (active); in assay [6], 7.2% (active). In addition, the growth in [7] was -36.5% (active); in assay [8], 3.87% (active); in assay [9], 20.8%.

As to `COc1ccc(/C=C\c2cc(OC)c(OC)c(OC)c2)cc1OCC(=O)Nc1nc2ccc(F)cc2s1`, the growth in [1] is 45%; in assay [2], 39.9%; in [3] it was 15.6%; in [4], 72.6%; in assay [5] it was 21.2%; in assay [6] it was 40.4%. The values for the growth in [7], in [8] and in assay [9] were -0.28% (active), 32.4% and 69.5%, respectively.

Turning to `CCCCCCCCCCCCCCCCCC1OC[C@H](COC(=O)O[C@@H](C(=O)O[C@H]2C[C@@]3(O)[C@@H](OC(=O)c4ccccc4)[C@@H]4[C@]5(OC(C)=O)CO[C@@H]5C[C@H](O)[C@@]4(C)C(=O)[C@H](OC(C)=O)C(=C2C)C3(C)C)[C@@H](NC(=O)c2ccccc2)c2ccccc2)O1` (stereo partly drawn), the growth in [1] was 96.8%; in assay [2], 15.7%; in [3], 59.1%; in assay [4] it was 49.6%; in assay [5] it was 46.6%; in [6] it was 45.2%. Further, the growth in [7] was 75.6%; in [8], 46.8%; in assay [9], 55.9%.

Regarding `CC(C)[C@]12O[C@H]1[C@@H]1O[C@]13[C@]1(O[C@H]1C[C@H]1c4c(C(=O)c5ccccc5)oc(OC(=O)c5ccccc5)c4CC[C@@]13C)[C@@H]2O`, the growth in [1] is 5.32% (active); in [2], 8.55% (active); in [3], -30.5% (active); in assay [4], 13.8%; in [5], 12.1%; in [6] it was -0.741% (active). Further, the growth is -51.9% (active) in assay [7], -28.7% (active) in assay [8] and -69.5% (active) in assay [9].

For the compound `CCOC(=O)[C@@H](C)C[C@H](Cc1ccccc1)NC(=O)c1csc([C@@H](C[C@H](C(C)C)N(C)C(=O)[C@@H](NC(=O)[C@H]2CCCCN2C)C(C)(C)C)OC(C)=O)n1`, the growth was 7.37% (active) in assay [1]; 0.339% (active) in assay [2]; 11.9% in assay [3]; 24% in assay [4]; 14.7% in [5]; 21.1% in assay [6]. Also, the figures for the growth in assay [7], in assay [8] and in assay [9] were -46.2% (active), 27% and 51.2%, respectively.

In the case of `CC(=O)O[C@H]1C(=O)[C@@]2(C)[C@H]([C@H](OC(=O)c3ccccc3)[C@]3(O)C[C@H](OC(=O)[C@H](OC(=O)OC[C@@H]4COC(C)(C)O4)[C@@H](NC(=O)c4ccccc4)c4ccccc4)C(C)=C1C3(C)C)[C@]1(OC(C)=O)CO[C@@H]1C[C@@H]2O`, the growth in assay [1] was 3.91% (active); in assay [2], -2.35% (active); in assay [3], -15.6% (active); in assay [4], 12.7%; in assay [5], 17%; in assay [6], 22.1%. Moreover, the growth in assay [7] is 22%; in [8], 24.2%; in [9], 52%.

Regarding `C/C(=C\c1ccn(-c2ccc(N)c(F)c2)n1)[C@@H]1C[C@@H]2O[C@]2(C)CCC[C@H](C)[C@H](O)[C@@H](C)C(=O)C(C)(C)[C@@H](O)CC(=O)O1`, the growth in [1] was 11.4%; in assay [2], 14.9%; in assay [3] it was -16.9% (active); in assay [4], 38.4%; in assay [5] it was 24%; in assay [6], 14.7%. Further, the growth in [7] was 14.7%; in [8], 21.7%; in [9] it was 58.3%.

`O=Cc1cn(Cc2ccc(Cl)cc2)c2ccccc12`: the growth in assay [1] was 89.7%; in assay [2], 106%; in assay [3], 86.7%; in assay [4], 89.7%; in assay [5], 75.5%; in [6], 82.3%. In addition, the growth in assay [7] was 94.4%; in assay [8] it was -0.449% (active); in assay [9] it was 96.4%.

For the compound `COC1=CC(=O)O[C@@H](/C=C/c2ccc3c(c2)OCO3)C1`, the growth in assay [1] is 103%; in [2] it was 111%; in assay [3], 116%; in assay [4], 101%; in assay [5], 97.9%; in assay [6], 83.5%. Besides, the results for the growth in assay [7], in [8] and in assay [9] were 116%, 94% and 120%, respectively.

`COc1cc(NCCCN=C(N)N)c2ncccc2c1`: the growth was 98.6% in assay [1]; 83.9% in assay [2]; 73.4% in [3]; 81.8% in [4]; 58.5% in assay [5]; 83.7% in assay [6]. For the same compound, the growth in assay [7] was 72.1%; in assay [8], 90.3%; in assay [9] it was 99.6%.

Regarding `CCOC(=O)[C@@H](C)C[C@H](Cc1ccccc1)NC(=O)c1csc([C@@H](C[C@H](C(C)C)N(C)C(=O)[C@@H](NC(=O)[C@H]2CCCCN2C)C(C)(C)CC)OC(C)=O)n1`, the growth in assay [1] was 8.77% (active); in assay [2], -4.94% (active); in [3] it was -5.95% (active); in assay [4], 17.6%; in assay [5], 9.55% (active); in [6] it was 24.1%. The growth in assay [7] is -15.3% (active); in assay [8], 33.1%; in assay [10] it was 14.3%; in assay [9] it was 38.6%.
